40 molecules from PubChem BioAssay (EPA / NIEHS) can be followed below.

Results filed as inconclusive are left out. Calls of active or inactive are those of the source. The calls were made as follows: active = hit-call score of the fitted dose curve at least 0.9, where 1 is the maximum; inconclusive = response in the unintended direction; inactive = score below 0.9.

In this assay the target is Glucocorticoid receptor (Homo sapiens) (UniProt P04150). As to the kind of experiment: ATG_GR_TRANS: Attagene TRANS-FACTORIAL HepG2 Assay for human Glucocorticoid Receptor (GR) (AID 2282978).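 Also: activators score as hits since higher reporter transcript over DMSO is fitted.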 Particulars: HepG2 Attagene TRANS GR reporter, mRNA transcription. Here is the method: ATG_TRANS is a cell-based, multiplexed-readout assay that uses HepG2, a human liver cell line, with measurements taken at 24 hours after chemical dosing in a 24-well plate.ATG_GR_TRANS is one of 30 assay component(s) measured or calculated from the ATG_TRANS assay. It is designed to make measurements of mRNA induction, a form of inducible reporter, as detected with fluorescence intensity signals by Reverse transcription polymerase chain reaction (RT-PCR) and Capillary electrophoresis technology.Data from the assay component ATG_GR_TRANS was analyzed into 1 assay endpoint. This assay endpoint, ATG_GR_TRANS, was analyzed in the positive analysis fitting direction relative to DMSO as the negative control and baseline of activity. Using a type of inducible reporter, measures of mRNA for gain-of-signal activity can be used to understand the reporter gene at the transcription factor-level as they relate to the gene NR3C1. Furthermore, this assay endpoint can be referred to as a primary readout, because this assay has produced multiple assay endpoints where this one serves a reporter gene function. To generalize the intended target to other relatable targets, this assay endpoint is annotated to the nuclear receptor intended target family, where the subfamily is steroidal.
Sequence of Glucocorticoid receptor (Homo sapiens) (P04150 whole entry, looked up): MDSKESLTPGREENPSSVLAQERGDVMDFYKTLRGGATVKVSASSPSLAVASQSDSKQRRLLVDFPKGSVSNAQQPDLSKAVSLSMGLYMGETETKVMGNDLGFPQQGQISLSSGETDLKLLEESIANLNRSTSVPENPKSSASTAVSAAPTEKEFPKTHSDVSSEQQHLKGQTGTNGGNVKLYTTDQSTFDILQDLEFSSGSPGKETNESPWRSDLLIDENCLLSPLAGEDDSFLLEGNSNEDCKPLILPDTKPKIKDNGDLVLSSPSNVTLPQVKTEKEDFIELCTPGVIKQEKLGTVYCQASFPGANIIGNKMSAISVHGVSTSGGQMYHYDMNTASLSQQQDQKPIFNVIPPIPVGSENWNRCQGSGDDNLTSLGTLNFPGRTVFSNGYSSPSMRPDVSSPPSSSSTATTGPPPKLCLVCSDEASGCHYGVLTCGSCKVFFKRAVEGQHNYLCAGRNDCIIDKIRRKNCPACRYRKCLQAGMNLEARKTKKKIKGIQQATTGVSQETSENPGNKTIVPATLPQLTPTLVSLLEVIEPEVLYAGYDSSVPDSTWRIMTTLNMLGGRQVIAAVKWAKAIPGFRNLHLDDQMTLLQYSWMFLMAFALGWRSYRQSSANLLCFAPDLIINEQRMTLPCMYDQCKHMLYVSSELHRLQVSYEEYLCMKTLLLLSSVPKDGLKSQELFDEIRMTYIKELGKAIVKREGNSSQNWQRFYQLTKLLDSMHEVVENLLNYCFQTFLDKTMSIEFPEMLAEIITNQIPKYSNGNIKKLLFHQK
Human liver HepG2 cells are transiently transfected with multiple reporter transcription units (MRTUs) in 6-well plates using FuGene 6 reagent (Roche; 3 ml FuGene/1 mg DNA). The MRTU constructs are regulated by a cis-regulating element (promoter). […] A major difference between the CIS and TRANS system is that in CIS activities of endogenous TFs are measured, whereas the TRANS assay evaluates changes in activities of exogenous, chimeric NR-Gal4 proteins. […] At the end of 24 hour incubation, total RNA was isolated using TriZol reagent (Invitrogen). The isolated RNA is then reverse-transcribed using oligo(dT) primer and Mo-MLV reverse transcriptase (Invitrogen) with DNAse I (Ambion) treatment for 30 min. The one-tenth of the produced cDNA was amplified by PCR using Taq DNA polymerase (Invitrogen) and two reporter sequence-specific primers. The PCR products were fluorescently labeled by primer extension with 6-arboxyfluorescein (6-FAM) 5'-labeled reporter sequence-specific primer (2 min at 95 C, 20 s at 68 C and 10 min at 72 C) and these products were digested with 5U of HpaI (New England Biolabs) for 2h at 37 C. The fragments were purified using Qiaquick PCR columns (Qiagen), analyzed on an ABI 3130xL genetic analyzer (Applied Biosystems) with peak positions identified by using a set of X-rhodamine (ROX)-labeled MapMarker1000 molecular weight standards (BioVentures). The raw capillary electrophoresis data was processed using Attagraph software (Attagene).
As to `CCCCCCCCc1ccc(O)cc1`, the call was inactive. Still for that read-out and setting: for `CCC1(c2ccc(N)cc2)CCC(=O)NC1=O` (stereo not given) the value was “inactive”. The same measure, in the same setting: for `CCCCC(CC)CO[N+](=O)[O-]` (stereo not given) the value was “inactive”; for `O=C1C(Cl)=C(Cl)C(=O)c2ccccc21`, “inactive”. The same measure, in the same setting: the entry for `CC(=O)c1cc(C(C)(C)C)cc2c1CCC2(C)C` is “inactive”; for `CCOP(=S)(OCC)SCSP(=S)(OCC)OCC` it is “inactive”. As to `Nc1ccc(Cl)cc1C(=O)c1ccccc1`, the outcome was inactive. On the same count and under the same terms, for `CC(=O)C(Cl)C(=O)N(C)C` (stereo not given) the value was “inactive”; for `O=C(OC1CCCCC1)c1ccccc1C(=O)OC1CCCCC1`, “inactive”.

For `C[C@]12CCC(=O)C[C@@H]1CC[C@@H]1[C@@H]2CC[C@]2(C)[C@@H](O)CC[C@@H]12`, the molecule was called inactive. On the same count and under the same terms, for `Clc1ccc(COC(Cn2ccnc2)c2ccc(Cl)cc2Cl)cc1` (stereo not given) the value was “inactive”; for `CCSC(C)CC1CC(=O)C(C(CC)=NOC/C=C/Cl)=C(O)C1` (stereo not given), “inactive”. On the same count and under the same terms, the entry for `O=c1[nH]c(=O)[nH]c(=O)[nH]1` is “inactive”; for `COC(=O)c1sccc1S(=O)(=O)NC(=O)Nc1nc(C)nc(OC)n1` it is “inactive”. The same measure, in the same setting: for `CC(C)C1CCC(Cc2ccc(Cl)cc2)C1(O)Cn1cncn1` (stereo not given) the value was “inactive”; for `Cc1cc(=O)[nH]o1`, “inactive”. Take `O=C1CCCN1`: the outcome was inactive. Same read-out and setting: for `CCOP(=S)(OCC)SCCS(=O)(=O)CC` the value was “inactive”; for `O=C(Cl)c1ccc(Cl)cc1`, “inactive”. The same measure, in the same setting: for `CC(C)(OO)c1ccccc1` the value was “inactive”. Same read-out and setting: for `BrCCBr` the value was “inactive”; for `Oc1c(I)cc(I)cc1I`, “inactive”. Regarding `CCc1ccccc1C`, the call was inactive. Consider `COC(=O)Cc1ccccc1`, for which the outcome was inactive. For `O=CC=O`, the molecule was classed as inactive. On the same count and under the same terms, the entry for `COS(=O)(=O)c1ccc(C)cc1` is “inactive”; for `Nc1ncc([N+](=O)[O-])s1` it is “inactive”. Same read-out and setting: the entry for `O=S(=O)(c1ccc(Cl)cc1)c1ccc(Cl)cc1` is “inactive”; for `CCC(C)(C)c1ccc(O)c(C(C)(C)CC)c1` it is “inactive”; for `ClCC(Cl)CCl` it is “inactive”. Broadly, the AC50 is the concentration at which the activity in the assay is half-maximal. Consider `C=C(C)C(=O)[O][Sn]([CH2]CCC)([CH2]CCC)[CH2]CCC`, for which the AC50 is 1980 nM (active). As for `CCOP(=S)(OCC)Oc1nc(Cl)c(Cl)cc1Cl`, the call was inactive. Still for that read-out and setting: for `Nc1ccc(-c2ccc(N)c(Cl)c2)cc1Cl` the value was “inactive”. The same measure, in the same setting: the entry for `COc1ccccc1OC` is “inactive”; for `COP(=S)(OC)Oc1c(Cl)cc(C)cc1Cl` it is “inactive”. Consider `CC(=O)[O][Hg][c]1ccccc1`, for which the result was inactive.

As for `Fc1ccc(C2(Cn3cncn3)OC2c2ccccc2Cl)cc1` (stereo not given), the molecule was called inactive. The same measure, in the same setting: the entry for `Clc1nc(Cl)nc(Cl)n1` is “inactive”; for `N#CCc1ccc(Cl)cc1` it is “inactive”. As to `CN(CCCC(=O)c1cccnc1)N=O`, the call was inactive.
